Screens from PubChem BioAssay.
KB-3-1 cytotox: kills parental KB-3-1 adenocarcinoma cells; Potency, µM (top dose mostly 46.1 µM), actives largely listed as cytotoxic; KB-3-1 viability, CellTiter-Glo ATP luminescence, 72 h; hit rate 1.4% among 400,000; AID 1347075; also: potency is read from the fitted curve at half-maximal effect; % is scaled to controls: 0 for no effect and ±100 for the full control effect; nearly all actives have a fitted effect of over 60% in size
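Using CellTiter-Glo luminescence, growth of non-resistant KB-3-1 adenocarcinoma cells is assessed 72 h after pin-tool compound addition at 37 °C. Normalized responses across the concentration series yield fitted curves.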
MCF10A rerep: inducers of DNA re-replication in MCF 10A breast cells. Potency, µM (highest dose often 46.1 µM), for inactives: at the top dose activity, positive = re-replication, usual class: activators. hit rate 2.9% among 350,000. MCF 10A DNA re-replication, Hoechst nuclear intensity, 48 h; also: potency is read from the fitted curve at half-maximal effect; % of control where 0% means no effect; nearly all actives have a fitted effect of over 50% in size
IL1B secr inh: inflammasome signaling inhibition, IL-1 beta readout; hit rate 4.7% among 360,000; activity change, % at 57.5 µM; THP-1 LPS/ATP IL-1B secretion, AlphaLISA, 16 h; active compounds read low; AID 743279; in the data active = activity change below about -50%; inconclusive = mostly about -30% to -49%; also: % is scaled to controls: 0 for no effect and ±100 for the full control effect
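Secreted IL-1B measured by AlphaLISA bead assay after 16 h compound exposure of THP-1 cells; compounds (final up to 57.5 uM) added 1 h before LPS (250 ng/mL) and ATP (1.25 mM) stimulation; lower signal means less secretion.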
SW480 rerep: induces DNA re-replication in SW480 colon adenocarcinoma cells; SW480 DNA re-replication, Hoechst DNA content imaging, 48 h; Potency, µM (top dose mostly 46.1 µM), for inactives: at the highest dose re-replication activation, usual class: activators; hit rate 1.8% among 340,000; also: potency is read from the fitted curve at half-maximal effect; % of control where 0% means no effect; nearly all actives have a fitted effect of over 55% in size
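Quantitative HTS format with DMSO vehicle controls; 48 hr drug incubation at 37 C, then 40 min Hoechst staining and scanning imager measurement at 405 nm excitation.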
KB-V1 MDR tox: KB-V1 MDR subline cytotoxicity; hit rate 3.4% among 400,000; KB-V1 MDR cells viability, CellTiter-Glo, 72 h; Potency, µM (highest dose often 46.1 µM), actives largely listed as cytotoxic; also: potency is read from the fitted curve at half-maximal effect; % is scaled to controls: 0 for no effect and ±100 for the full control effect; nearly all actives have a fitted effect of over 60% in size
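Following 72 h at 37 degrees C with compound, KB-V1 cell viability was read by CellTiter-Glo luminescence, medium being phenol-red-free DMEM plus 10% FBS; concentration-response parameters came from normalized, curve-fitted qHTS data.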
Active calls of the source: *; i = inactive; u = inconclusive; x = not tested or not shown; [ ] = dose if it differs, or a comment. In the library only some 9.9% were active in any assay of this set; here they are far more common. Unless noted, calls follow the shape of the dose curve; as a rule, active = well fitted curve in the direction sought with a large enough effect; inconclusive = small, poorly fitted or top-dose-only effect, or another doubt; inactive = no such curve, though single readings can be large; an effect the other way counts as inactive or inconclusive.

SMILES | KB-3-1 cytotox | MCF10A rerep | IL1B secr inh | SW480 rerep | KB-V1 MDR tox
COC(=O)/C=C1\SC(=NC(=O)c2ccc(OC)cc2)NC1=O | i | -2% | 30 | -4% | i
COc1ccc(N(CC(=O)Nc2ccccc2C(=O)NCC(C)C)S(C)(=O)=O)cc1 | i | -5% | 10 | 18µM* | i
COc1ccc2nc(N/C(N)=N/S(C)(=O)=O)nc(C)c2c1 | 8.2µM* | u | -8 | -2% | 2.1µM*
CCc1ccccc1S(=O)(=O)Cc1ccc(C(=O)NCCc2ccc(C)cc2)o1 | i | x | x | x | u
COc1ccc(-c2n[nH]c(=S)n2-c2ccc(C)cc2)cc1 | i | -2% | -23 | 3% | i
COc1cc(C(=O)NCCOc2cc(C)ccc2C(C)C)cc(OC)c1OC | u | u | -63* | u | 16µM*
CC1CCN(C(=O)C(=O)Nc2sc3c(c2C(N)=O)CC(C)(C)OC3)CC1 | i | -2% | 4 | -6% | i
O=C(/C=C/c1ccc2ccccc2n1)c1cc(Cl)ccc1O | i | 12% | -7 | 11% | i
CCN(Cc1ccccc1)C(=O)c1nc(-c2cccc(F)c2)n2c1CCCCC2 | i | x | x | x | i
COc1cc2c(cc1OC)CN(C(=O)/C=C/c1cccs1)CC2 | 3.7µM* | 4.1µM* | 0 | 13µM* | u
COc1ccc2nc(N3C(=O)CNC3=S)sc2c1 | u | u | u | 4% | 5.8µM*
O=C(Nc1ccc2c(c1)OCO2)Nc1nnc(-c2ccncc2)s1 | i | x | x | x | i
C=CCc1ccccc1OCC(O)CNC(C)C (stereo unspecified) | i | -2% | -70* | 16% | i
O=C(Nc1ccc(N2CCCC2)cc1)c1ccc(Br)o1 | i | -1% | -12 | -1% | i
FC(F)(F)c1cnc(NNC(=S)Nc2ccc(Cl)cc2)c(Cl)c1 | u | 15µM* | -99* | u | i
O=C(Nc1ccccc1F)c1nc(S(=O)(=O)Cc2ccccc2F)ncc1Cl | i | x | x | x | i
COc1cc(C(=O)NNC(=O)c2ccc3c(c2)OCCO3)cc(OC)c1OC | i | 0% | 6 | -4% | i
CC1(C)CC(=O)C(CSC(=O)c2ccccc2)C(=O)C1 | i | x | -15 | x | i
Cc1cccc(NC(=O)/C(C#N)=C/c2ccc(Cl)cc2)n1 | i | 23% | -2 | 2% | i
COc1ccc(N(CC(=O)NC2CCCCC2)S(=O)(=O)c2cccs2)cc1 | i | 12% | 1 | -27% | i
Cc1ccc2nc(SCC(=O)Nc3ccc(F)c([N+](=O)[O-])c3)[nH]c2c1 | i | u | -64* | -12% | 21µM*
COc1ccccc1N(C)S(=O)(=O)c1ccc(C(=O)Nc2cc(OC)c(OC)c(OC)c2)cc1 | 16µM* | u | -17 | u | u
Cc1cccn2c(=O)c3cc(C(=O)NCC4CCCO4)c(=N)n(CCN4CCOCC4)c3nc12 (stereo unspecified) | i | 15µM* | -51* | 16µM* | i
CN(C)C(=S)SCC(=O)NC(=O)NC(C)(C)C | i | 6% | 7 | -4% | i
CCC(=O)Nc1ccc(C(=O)Cn2ncc(Cl)c(Cl)c2=O)cc1 | u | 3.7µM* | -96* | u | u
SMILES | KB-3-1 cytotox | MCF10A rerep | IL1B secr inh | SW480 rerep | KB-V1 MDR tox
CC(C)c1cccc(C(C)C)c1NC(=O)c1ccc(-c2cc(Cl)ccc2Cl)o1 | i | x | 0 | x | u
CCNc1nc(N)nc(-c2cc(Cl)ccc2O)n1 | u | u | -85* | -473% | u
COC(=O)c1cccc(OCCCN2CCC(C(O)(c3ccccc3)c3ccccc3)CC2)c1 | i | x | 0 | x | u
CN1CCC(N2CCN(C3CN(Cc4cn(Cc5ccc(F)cc5)nn4)S(=O)(=O)C3)CC2)CC1 (stereo unspecified) | i | x | 3 | x | i
CCN1CCN(Cc2ccc(NC(=O)c3cc(NC(=O)c4cnn(-c5ccccc5)c4N)cc(OC)c3)cc2C(F)(F)F)CC1 | i | 15µM* | 81 | 1%[9.22 µM] | i
Cn1ccc2cc(S(=O)(=O)N3CCCN(C(=O)Nc4ccccc4Br)CC3)ccc21 | i | x | x | x | i
O=C(Nc1ccc(N2CCN(C(=O)c3ccco3)CC2)c(Cl)c1)c1cccs1 | u | u | -63* | 3% | 23µM*
FC(F)(F)c1cnc(COc2ccc(Cl)cc2Cl)c(Cl)c1 | i | -2% | -13 | -1% | i
Cc1c(C(=O)NCc2ccc(F)cc2)sc(=O)n1Cc1ccc(C(=O)c2ccccc2)cc1 | u | x | -18 | x | 10µM*
COc1ccc(C(=O)Nc2cccc(OC(=O)c3ccc(C)c(C)c3)c2)cc1 | i | 1% | 0 | 0% | i
Cc1cccc(CCNC(=O)c2cccc3c2C(=O)N(C2CCCCC2)C3)c1 | i | u | -66* | 6% | i
Cc1ccc(NC(=O)Cc2csc(-c3ccccc3)n2)cc1F | i | 2% | -80* | 9% | i
CC(CC(=O)Nc1ccc2c(c1)c(=O)n(C)n2-c1cccs1)c1ccccc1 (stereo unspecified) | u | x | 28 | x | u
Cc1ccccc1OCC(=O)NNC(=O)CSc1nc(N)cc(N)n1 | i | 16% | 15 | u | i
O=C(N/N=C/C=C/c1ccccc1[N+](=O)[O-])c1cccs1 | i | u | 4 | -8% | u
COc1ccc(C(=O)NC(=S)N2CCN(c3ccccc3O)CC2)cc1 | i | -5% | -26 | 3% | 21µM*
O=C(O)c1ccc(-c2ccc(/C=C3\NC(=O)N(Cc4ccc(Cl)cc4)C3=O)o2)cc1 | i | 2.1µM* | -12 | 10µM* | i
O=C(C[C@@H]1C=C[C@H](NC(=O)Cc2ccccn2)[C@@H](CO)O1)NCCc1ccccc1 | u | x | -98* | x | i
CSc1cccc(NC(=O)c2ccc(CN3CCc4ccccc4C3)cc2)c1 | u | u | -88* | u | u
O=C(Nc1c2c(nn1-c1ccccc1)CS(=O)(=O)C2)c1cc2ccccc2o1 | i | 14% | i | u | u
Cc1ccc(OCCCN2CCC(C(O)(c3ccccc3)c3ccccc3)CC2)cc1 | u | x | -52* | x | 21µM*
Clc1ccc2[nH]cc(-c3nnnn3-c3ccccc3)c2c1 | 18µM* | 20% | -1 | 17% | 16µM*
CN(C)CC/C=C1/c2ccc(F)cc2Sc2ccc(Cl)cc21 | i | -7% | -85* | -6% | i
CN1CCN(Nc2nn3c(=O)c4ccccc4nc3s2)CC1 | i | x | x | x | u
CCn1cc(C(=O)NCc2cccc(F)c2)c(=O)c2cc(F)c(N3CCN(C(=O)c4ccco4)CC3)cc21 | u | u | -54* | -1% | u
